The source of these data is PubChem BioAssay (NCI).

This is part of a sample that, as a whole, favours compounds with a hit. Of some 83,000 tested, about 20% had one in any assay.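 For each line, cells grew in 96-well plates with the test compound present at a single concentration for 48 hours.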 Unmarked numbers belong to inactive results. The source made the active and inactive calls. Rule for the calls: active = growth percent below 10; inactive = the rest.

Assay in all cases: NCI-60 one-dose screen, 48 h (100 = growth as untreated, 0 = no growth, -100 = all killed)
Details in all cases: 10 µM unless noted

Experiment [1] has as its system SK-MEL-2 melanoma.
The subject of experiment [2] is EKVX NSCLC.
For experiment [3], the system named is SN12C renal.
Experiment [4] relates to UO-31 renal.
Experiment [5] relates to TK-10 renal.
Experiment [6] concerns ACHN renal.
In experiment [7] the test system is CAKI-1 renal.
Experiment [8] concerns A498 renal.
Experiment [9] concerns CCRF-CEM leukemia.
Experiment [10] deals with SR leukemia.
Experiment [11] has as its system RPMI-8226 leukemia.
Experiment [12] relates to OVCAR-8 ovarian.
In experiment [13] the test system is OVCAR-5 ovarian.
For experiment [14], the system named is OVCAR-4 ovarian.
Experiment [15] has as its system SK-OV-3 ovarian.
For experiment [16], the system named is IGROV1 ovarian.
Experiment [17] deals with OVCAR-3 ovarian.
Experiment [18] deals with HS 578T breast.
For experiment [19], the system named is MOLT-4 leukemia.
Experiment [20] deals with NCI/ADR-RES ovarian.

For `O=C(Nc1ccccc1Cl)c1ccc(NC2=C(Cl)C(=O)N(C3CCCCC3)C2=O)cc1`, the growth in experiment [1] was 104% [30 µM]; in [2], 98.5% [30 µM]; in experiment [3] it was 97.6% [30 µM]; in [4], 75.8% [30 µM]; in experiment [5], 88.5% [30 µM]; in [6] it was 78.9% [30 µM]. Also, the growth in experiment [7] was 20.5% [30 µM]; in [8], 123% [30 µM]; in experiment [9] it was 39.6% [30 µM]; in [10], -22.2% [30 µM] (active); in [11], 23.6% [30 µM]; in experiment [12] it was 28.9% [30 µM]. The growth in [13] was 109% [30 µM]; in experiment [14], 68.9% [30 µM]; in experiment [15], 109% [30 µM]; in experiment [16] it was 78.2% [30 µM]; in [17] it was 15.9% [30 µM]; in experiment [18], -0.344% [30 µM] (active).
On to `COc1ccc(CCNc2nc(SC)nc(-c3cccc([N+](=O)[O-])c3)c2C#N)cc1OC`, for which the growth was 98.6% in experiment [1]; 80.5% in [2]; 84% in [3]; 84.8% in [4]; 112% in [5]; 72% in experiment [6]. The growth is 78% in experiment [7]; 94.8% in experiment [8]; 98.7% in experiment [9]; 95% in experiment [19]; 82.6% in experiment [11]; 87.5% in [13]. For the same molecule, the growth is 5.9% (active) in experiment [14]; 72.7% in experiment [15]; 95.4% in experiment [16]; 102% in experiment [17]; 68.3% in experiment [18]; 68.4% in [20].
`C[n+]1ccccc1/C=C/c1ccc2cccc(O)c2n1`: the growth in experiment [1] was 103%; in [2], 32%; in experiment [3], 91.8%; in [4], 57.9%; in experiment [5], 109%; in experiment [6] it was 102%. Also, the growth was 57.3% in experiment [7]; 63.9% in [8]; 103% in experiment [9]; 105% in [11]; 100% in [12]; 51.5% in [13]. In addition, the growth was 112% in experiment [14]; 39.1% in [15]; 112% in [17]; 108% in experiment [18]; 109% in experiment [20].
Take `COc1cc2nnc3c4cccnc4[nH]c3c2cc1OC`: the growth in experiment [1] was 80.1%; in experiment [2], 73.1%; in experiment [3], 33%; in experiment [4], -52.8% (active); in experiment [5] it was 42.9%; in experiment [6], -36.7% (active). The growth in experiment [7] was -14.7% (active); in [8], 106%; in experiment [9] it was -37.5% (active); in experiment [12], -15.2% (active); in [14], 29.8%; in [15] it was 81.7%. Besides, the values for the growth in experiment [17] and in experiment [20] were 30.5% and 23.4%, respectively.
As for `CC1=NN(c2nc(-c3ccc(Cl)cc3)c(C#N)c(N3CCOCC3)n2)C(=O)C1`, the growth in [1] was 87.1%; in experiment [2] it was 88.8%; in experiment [3], 88.5%; in [4] it was 71.9%; in experiment [5] it was 117%; in experiment [6] it was 73.6%. In addition, the growth was 70.1% in experiment [7]; 58% in experiment [8]; 85.9% in experiment [9]; 92.1% in experiment [19]; 57.1% in experiment [11]; 97.3% in experiment [13]. Also, the growth was 51.5% in experiment [14]; 86.6% in experiment [15]; 81% in experiment [16]; 50.2% in [17]; 54.6% in [18]; 96.1% in experiment [20].
Consider `CCCCN(CCCC)CCCn1c(-c2ccccc2)ccc1-c1ccccc1`, for which the growth in experiment [1] is 93.5%; in [2], 49.6%; in [3] it was 70.7%; in experiment [4], 56.9%; in [5], 83.1%; in experiment [6], 62.9%. The growth in [7] is 59.8%; in experiment [8], 59.3%; in experiment [9] it was 44.3%; in experiment [10], 42.7%; in experiment [11] it was -2.32% (active); in [12] it was 82.4%. Also, the growth is 73.4% in experiment [13]; 37% in [14]; 81.3% in experiment [15]; 64.5% in experiment [16]; 59.2% in experiment [17]; 82.7% in [18]. For the same molecule, the growth in [20] was 65.1%.
With `N#Cc1c(-c2ccc(Cl)cc2)nc(NN=Cc2ccco2)nc1N1CCOCC1`, the growth in experiment [1] is 82.3%; in [2] it was 46.5%; in experiment [3], 82.1%; in experiment [4], 27.1%; in [5], 68.8%; in experiment [6] it was 76.7%. The growth is 62.8% in experiment [7]; -19.9% (active) in [8]; 88.7% in experiment [9]; 66.5% in experiment [11]; 87.9% in [12]; 76.9% in [13]. Besides, the growth in experiment [14] is 65.9%; in [15], 49.4%; in experiment [16], 25.9%; in experiment [17] it was 66.6%; in experiment [18], 68.2%; in experiment [20], 75.8%.
`O=C1Nc2ccc(Br)cc2C12Oc1ccccc1C1CC(c3ccc(F)cc3)=NN12` (stereo unspecified): the growth in experiment [1] was 98.1%; in experiment [2], 85.5%; in [3], 93.3%; in experiment [4], 65.6%; in [5] it was 121%; in [6], 91%. Moreover, the growth in [7] is 78.7%; in experiment [8], 102%; in experiment [9], 91%; in experiment [10], 87.1%; in [11], 84%; in [12], 93.7%. Besides, the growth in [13] is 111%; in experiment [14] it was 85.5%; in experiment [15], 102%; in experiment [16], 72.8%; in experiment [17] it was 96.3%; in experiment [18] it was 89.1%. For the same molecule, in [20], the growth is 97.3%.
